This test can be described thus: growth inhibition of WT strain, primary screen, mitochondrial fusion inhibitor project, WT and mutant strains, chemical genetic (AID 1362). The settings on record: mitochondrial fusion phenotypic screen, at 10 µM.
[1] abbreviates: WT strain, growth inhibition, stronger effect = higher value.

Out of some 190,000 compounds screened, about 4,000 (2.1%) were called active. Cut-off read from the data, not from the text of the source: active = inhibition above about 58%; inactive = the rest, inconclusive results apart; tested in S. cerevisiae. Only a selection was taken, and actives are over-represented in it overall.

On to `CCOC(=O)N1CCN(C(=S)Nc2ccc(C)cc2C)CC1`, for which the inhibition is, setting by setting: under setting [1], 7.78% (inactive); (mutant strain inhibition) 3.64%.
The corresponding values for `COCC(C)NC(=O)CSc1nc2nn(-c3ccccc3)c(=O)c-2c2n1CCCCC2` (configuration not stated) are 0.91% (inactive) and -15.1%.
The matching figures for `O=C(COC(=O)c1ccco1)NCc1ccc(Cl)cc1`: 2.75% (inactive) and -1.13%.
The corresponding values for `CC(=O)Nc1ccccc1OC(C)C(=O)N1CCC(C)CC1` (configuration not stated) are -7.46% (inactive) and 7.56%.
As for `O=C(NCc1nnc(SCC(=O)N2CCCc3ccccc32)o1)c1ccccc1F`, the inhibition under setting [1] was 1.27% (inactive) and the inhibition (mutant strain inhibition) was found to be -4.18%.
Take `Cc1ccc(Cl)cc1NC(=O)C1CCN(S(C)(=O)=O)CC1`: the inhibition by setting is: under setting [1], -9.34% (inactive); (mutant strain inhibition) -12.3%.
The corresponding values for `COc1cc(NC(=O)c2cccnc2SC)cc(OC)c1` are -8.4% (inactive) and -8.46%.
The corresponding values for `Cc1cc(=O)oc(C)c1C(=O)Nc1cnc2ccccc2c1` are 98.9% (active) and 96.3%.
For `Cc1cc(-c2csc(N)n2)c(C)n1Cc1ccccc1`, the inhibition under setting [1] was 12% (inactive) and the inhibition (mutant strain inhibition) was 5.79%.
Turning to `COc1cc(C)c(S(=O)(=O)N2CCOCC2)c(C)c1C`, the inhibition is, setting by setting: under setting [1], -12.4% (inactive); (mutant strain inhibition) -18.1%.
Regarding `NS(=O)(=O)c1cccc(NC(=O)CSc2nc3ccccc3n2-c2ccccc2)c1`, the inhibition under setting [1] is -7.39% (inactive) and the inhibition (mutant strain inhibition) came to 1%.
The matching figures for `CN(C)CCN=c1cc(-c2ccccc2)oc2ccc(Cl)cc12`: 10.8% (inactive) and 15.6%.
`NC(=O)c1ccccc1N(Cc1ccccc1)S(=O)(=O)c1ccccc1`: the inhibition by setting is: under setting [1], -1.27% (inactive); (mutant strain inhibition) 17.1%.
The corresponding values for `COc1cc(NC(=S)NCCSc2ccc(C)cc2)cc(OC)c1` are 71.4% (active) and 51.4%.
The matching figures for `Cc1ccc(NC(=S)NC2CCCC2)cc1`: 1.79% (inactive) and -5.24%.
The corresponding values for `NS(=O)(=O)c1ccc(CCNC(=S)Nc2ccc(S(N)(=O)=O)cc2)cc1` are -5.98% (inactive) and -14.5%.
Consider `CC(Sc1nncn1C)C(=O)Nc1cc(C(F)(F)F)ccc1N1CCOCC1` (configuration not stated), for which the inhibition reads like this: under setting [1], -29% (inactive); (mutant strain inhibition) -7.18%.
Consider `CCN(CC)CCN(C(=O)c1ccc(N2C(=O)CCC2=O)cc1)c1nc2cc3c(cc2s1)OCO3`, for which the inhibition by setting is: under setting [1], 2.8% (inactive); (mutant strain inhibition) -0.18%.
The matching figures for `Fc1cccc(Cl)c1CSc1ccc(-c2ccco2)nn1`: 75.3% (active) and 67.7%.
The corresponding values for `Cc1cccc(N2CCN(C(=O)c3ccccc3NC(=O)C3CCCCC3C(=O)O)CC2)c1` (configuration not stated) are -3.08% (inactive) and -3.64%.
The matching figures for `COc1ccc(Cl)cc1N(CC(=O)N1CCCCC1)S(C)(=O)=O`: 11.8% (inactive) and 0.08%.
Consider `Cc1cccc(NC(=O)c2nnn(-c3cccc(C(F)(F)F)c3)c2N)c1`, for which the inhibition is, setting by setting: under setting [1], -4.08% (inactive); (mutant strain inhibition) -7.16%.
The matching figures for `CC(C)Cn1c(N)c(C(=O)NCc2cccs2)c2nc3ccccc3nc21`: 3.94% (inactive) and 7%.
The corresponding values for `Cc1ccc(-n2nc3cc(Cl)c(NC(=O)c4ccco4)cc3n2)cc1` are 16.1% (inactive) and -7.45%.
The corresponding values for `O=[N+]([O-])c1ccc(Oc2ccc(F)cc2Br)c2ccncc12` are 68.7% (active) and 58.1%.
With `COC(=O)c1ccc(NC(=O)c2ccccc2NS(=O)(=O)c2ccccc2)cc1`, the inhibition is 6.94% (inactive) under setting [1] and 15.7% (mutant strain inhibition).
The matching figures for `CCC(C)(C)NC(=O)/C=C/c1cc(OC)c(OC)c(S(=O)(=O)N2CCc3ccccc32)c1`: 7.15% (inactive) and 8.01%.
The corresponding values for `Cc1cc(C)cc(OCC(=O)Nc2ccc(S(=O)(=O)Nc3ccccn3)cc2)c1` are -6.39% (inactive) and -7.44%.
`COc1ccc(OC)c(C(=O)c2coc3ccc(O)c(CN4CCOCC4)c23)c1`: the inhibition reads like this: under setting [1], 7.31% (inactive); (mutant strain inhibition) -1.21%.
For the compound `Cc1ccccc1NC(=O)CNc1ccccc1N1CCCCC1`, the inhibition is 67.2% (active) under setting [1] and 13.6% (mutant strain inhibition).
The corresponding values for `CC(NC(=S)Nc1ccccc1)C1COc2ccccc2O1` (configuration not stated) are 5.96% (inactive) and 2.67%.
The matching figures for `C/C(=C\C(=O)c1ccccc1)Nc1cccc(O)c1`: 85.2% (active) and 17.2%.
As for `Clc1ccc(-c2csc(-c3ccncc3)n2)cc1`, the inhibition is 25.2% (inactive) under setting [1] and 28.4% (mutant strain inhibition).
The corresponding values for `CC(=O)c1ccc(N2CCN(CC(=O)Nc3ccccc3N3CCOCC3)CC2)cc1` are -16% (inactive) and 4.64%.
The corresponding values for `FC(F)(F)c1cc(-c2cccs2)nc(NCc2ccco2)n1` are 6.76% (inactive) and 7.71%.
The corresponding values for `CCCCCC(O)c1cccc(OCc2ccc3ccccc3n2)c1` (configuration not stated) are 77.5% (active) and 12.2%.
Turning to `CC[N+]1(CC)CC2=Cc3ccccc3CC2C1` (configuration not stated), the inhibition was 0.67% (inactive) under setting [1] and -6.63% (mutant strain inhibition).
In the case of `Clc1ccc(C2=CSC3=Nc4cccc5cccc(c45)N23)cc1`, the inhibition reads like this: under setting [1], 61% (active); (mutant strain inhibition) 25.3%.
The corresponding values for `CCOc1cccc(/C=N/N2C(=O)CSC2=S)c1O` are -2% (inactive) and 11.3%.
The corresponding values for `Cc1ccc(NC(=O)OCc2cncs2)cc1` are -3.01% (inactive) and 3.18%.
The matching figures for `CCOC(=O)c1cccc(NC(=O)CCOc2ccccc2)c1`: 3.69% (inactive) and 2.18%.

These data come from PubChem BioAssay AID1362 (SRMLSC, 2008).
